# What was measured:
# Test in all cases: DAPPL (digital affinity profiling via proximity ligation, sequencing); 10 mM Tris-HCl pH 7.5, 50 mM NaCl, 1 mM DTT, 4% glycerol, room temperature, 30 min; GST-TFs on glutathione beads, 16-mer random dsDNA library, 0.1% formaldehyde crosslink after washing; high values mean tight binding
# Settings in all cases: protein: recombinant; tags: N-terminal GST; dsDNA, one strand shown
# FLI1 = molecular target: T1, FLI1 (Homo sapiens, UniProt Q01543 1-452)
# T1 sequence: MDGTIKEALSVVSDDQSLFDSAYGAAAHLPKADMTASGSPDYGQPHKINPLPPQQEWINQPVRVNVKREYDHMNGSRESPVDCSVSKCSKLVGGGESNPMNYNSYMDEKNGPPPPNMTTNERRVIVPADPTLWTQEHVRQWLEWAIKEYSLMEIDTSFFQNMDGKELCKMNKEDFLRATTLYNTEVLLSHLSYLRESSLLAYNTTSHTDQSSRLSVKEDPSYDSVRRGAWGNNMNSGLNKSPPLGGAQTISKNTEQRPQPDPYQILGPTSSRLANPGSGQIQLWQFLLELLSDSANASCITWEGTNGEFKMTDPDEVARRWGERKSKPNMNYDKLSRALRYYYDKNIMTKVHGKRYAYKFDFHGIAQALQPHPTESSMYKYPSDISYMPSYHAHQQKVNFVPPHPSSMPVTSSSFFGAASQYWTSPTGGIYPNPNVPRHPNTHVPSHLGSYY
# In short: (§1)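 Pools were built from human transcription factors expressed in yeast as GST fusions, captured on glutathione beads and DNA-barcoded, along with a tag-only sample. Incubation with 200 nmole of a 16-mer random double-stranded DNA library lasted 30 min at room temperature in Tris/NaCl/DTT/glycerol buffer, and was followed by washing, 0.1% formaldehyde crosslinking, proximity ligation, PCR amplification and Illumina NextSeq500 sequencing. Binding signal is the quotient of each hexamer's read frequency for a factor and its frequency for the tag-only sample.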
# ELK1 = molecular target: T2, ELK1 (Homo sapiens, UniProt P19419 1-428)
# T2 sequence: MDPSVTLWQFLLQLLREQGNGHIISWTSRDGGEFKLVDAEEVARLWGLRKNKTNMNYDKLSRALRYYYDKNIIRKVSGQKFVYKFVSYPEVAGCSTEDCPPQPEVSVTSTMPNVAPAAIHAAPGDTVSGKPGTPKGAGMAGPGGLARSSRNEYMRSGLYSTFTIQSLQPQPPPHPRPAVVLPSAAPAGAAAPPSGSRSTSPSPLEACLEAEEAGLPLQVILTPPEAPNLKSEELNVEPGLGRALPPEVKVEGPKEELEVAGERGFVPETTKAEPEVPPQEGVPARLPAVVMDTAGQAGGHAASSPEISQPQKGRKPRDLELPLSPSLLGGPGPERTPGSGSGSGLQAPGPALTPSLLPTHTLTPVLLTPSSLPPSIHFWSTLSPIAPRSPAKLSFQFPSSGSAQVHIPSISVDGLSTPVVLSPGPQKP
# In short: as §1
# GABPA = molecular target: T3, GABPA (Homo sapiens, UniProt Q06546 1-454)
# T3 sequence: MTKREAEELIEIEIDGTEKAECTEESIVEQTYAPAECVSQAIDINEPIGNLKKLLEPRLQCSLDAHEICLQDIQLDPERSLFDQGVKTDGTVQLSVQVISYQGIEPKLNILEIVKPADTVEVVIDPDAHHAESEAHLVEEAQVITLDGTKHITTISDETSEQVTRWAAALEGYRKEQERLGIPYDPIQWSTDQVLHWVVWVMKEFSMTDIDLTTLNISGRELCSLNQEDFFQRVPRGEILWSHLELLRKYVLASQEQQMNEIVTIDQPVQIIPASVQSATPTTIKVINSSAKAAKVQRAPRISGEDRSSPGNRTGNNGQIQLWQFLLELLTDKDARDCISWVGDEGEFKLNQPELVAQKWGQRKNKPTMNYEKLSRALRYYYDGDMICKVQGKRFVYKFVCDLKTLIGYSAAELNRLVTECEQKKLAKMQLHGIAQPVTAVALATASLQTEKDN
# In short: as §1
# ERG = molecular target: T4, ERG (Homo sapiens, UniProt P11308 1-479)
# T4 sequence: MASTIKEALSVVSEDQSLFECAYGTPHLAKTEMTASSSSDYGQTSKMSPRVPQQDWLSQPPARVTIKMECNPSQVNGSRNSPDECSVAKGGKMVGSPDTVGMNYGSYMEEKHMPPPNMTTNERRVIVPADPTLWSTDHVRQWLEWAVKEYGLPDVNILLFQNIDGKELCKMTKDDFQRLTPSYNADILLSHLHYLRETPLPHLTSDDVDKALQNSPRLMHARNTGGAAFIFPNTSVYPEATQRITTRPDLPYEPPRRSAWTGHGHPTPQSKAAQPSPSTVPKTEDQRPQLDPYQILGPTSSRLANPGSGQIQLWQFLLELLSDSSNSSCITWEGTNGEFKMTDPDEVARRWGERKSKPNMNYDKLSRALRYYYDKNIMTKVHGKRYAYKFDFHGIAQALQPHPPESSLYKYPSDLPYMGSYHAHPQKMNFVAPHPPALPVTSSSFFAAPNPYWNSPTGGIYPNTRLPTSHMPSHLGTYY
# In short: as §1
# ELF1 = ELF1 (Homo sapiens, UniProt P32519 1-619)
# ELF1, sequence (P32519 whole entry): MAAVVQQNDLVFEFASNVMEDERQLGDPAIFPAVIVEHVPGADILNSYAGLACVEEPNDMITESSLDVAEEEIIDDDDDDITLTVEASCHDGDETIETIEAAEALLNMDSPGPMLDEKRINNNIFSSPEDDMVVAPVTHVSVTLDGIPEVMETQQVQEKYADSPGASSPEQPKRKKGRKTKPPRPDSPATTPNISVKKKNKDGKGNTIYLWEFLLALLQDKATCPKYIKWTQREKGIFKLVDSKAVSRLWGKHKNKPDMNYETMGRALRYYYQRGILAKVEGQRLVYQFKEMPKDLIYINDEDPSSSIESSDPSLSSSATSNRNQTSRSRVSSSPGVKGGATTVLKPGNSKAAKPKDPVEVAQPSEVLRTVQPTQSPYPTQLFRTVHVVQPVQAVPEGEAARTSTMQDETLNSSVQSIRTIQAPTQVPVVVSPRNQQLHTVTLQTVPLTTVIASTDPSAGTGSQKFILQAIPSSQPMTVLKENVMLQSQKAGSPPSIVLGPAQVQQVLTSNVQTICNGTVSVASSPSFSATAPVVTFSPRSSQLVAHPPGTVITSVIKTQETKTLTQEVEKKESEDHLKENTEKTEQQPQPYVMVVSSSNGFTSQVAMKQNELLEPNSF
# In short: as §1
# EHF = molecular target: T5, EHF (Homo sapiens, UniProt Q9NZC4 1-300)
# T5 sequence: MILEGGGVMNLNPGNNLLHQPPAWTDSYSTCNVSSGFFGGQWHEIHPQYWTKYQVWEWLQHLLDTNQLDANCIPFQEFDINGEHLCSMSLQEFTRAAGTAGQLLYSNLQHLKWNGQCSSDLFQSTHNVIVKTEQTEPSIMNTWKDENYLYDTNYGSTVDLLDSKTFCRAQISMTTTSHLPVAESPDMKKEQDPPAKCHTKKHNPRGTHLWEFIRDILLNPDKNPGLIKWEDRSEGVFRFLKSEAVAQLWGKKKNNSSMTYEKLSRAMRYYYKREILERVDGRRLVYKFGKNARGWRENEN
# In short: as §1
# SPI1 = SPI1 (Homo sapiens, UniProt P17947 1-270)
# In short: as §1
# SPIB = SPIB (Homo sapiens, UniProt Q01892 1-262)
# SPIB, sequence (Q01892 whole entry): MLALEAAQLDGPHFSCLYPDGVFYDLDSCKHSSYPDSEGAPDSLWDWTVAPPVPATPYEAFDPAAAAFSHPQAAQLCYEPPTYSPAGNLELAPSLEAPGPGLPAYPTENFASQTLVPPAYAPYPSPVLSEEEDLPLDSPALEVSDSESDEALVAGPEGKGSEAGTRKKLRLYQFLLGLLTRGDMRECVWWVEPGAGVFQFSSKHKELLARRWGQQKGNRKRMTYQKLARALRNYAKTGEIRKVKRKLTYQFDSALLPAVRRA
# In short: as §1
# ELK3 = molecular target: T6, ELK3 (Homo sapiens, UniProt P41970 1-407)
# T6 sequence: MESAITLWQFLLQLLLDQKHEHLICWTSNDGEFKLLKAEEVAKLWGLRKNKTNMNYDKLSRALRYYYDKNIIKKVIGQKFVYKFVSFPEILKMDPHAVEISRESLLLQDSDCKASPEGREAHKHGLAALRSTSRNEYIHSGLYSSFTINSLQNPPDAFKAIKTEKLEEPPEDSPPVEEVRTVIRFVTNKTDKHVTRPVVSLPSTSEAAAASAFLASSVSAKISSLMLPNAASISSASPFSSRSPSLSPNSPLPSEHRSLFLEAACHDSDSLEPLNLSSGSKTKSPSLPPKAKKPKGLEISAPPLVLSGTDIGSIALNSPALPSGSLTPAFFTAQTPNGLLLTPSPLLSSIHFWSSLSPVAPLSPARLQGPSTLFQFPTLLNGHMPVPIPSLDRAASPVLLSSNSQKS
# In short: as §1
# ETV5 = ETV5 (Homo sapiens, UniProt P41161 1-510)
# ETV5, sequence (P41161 whole entry): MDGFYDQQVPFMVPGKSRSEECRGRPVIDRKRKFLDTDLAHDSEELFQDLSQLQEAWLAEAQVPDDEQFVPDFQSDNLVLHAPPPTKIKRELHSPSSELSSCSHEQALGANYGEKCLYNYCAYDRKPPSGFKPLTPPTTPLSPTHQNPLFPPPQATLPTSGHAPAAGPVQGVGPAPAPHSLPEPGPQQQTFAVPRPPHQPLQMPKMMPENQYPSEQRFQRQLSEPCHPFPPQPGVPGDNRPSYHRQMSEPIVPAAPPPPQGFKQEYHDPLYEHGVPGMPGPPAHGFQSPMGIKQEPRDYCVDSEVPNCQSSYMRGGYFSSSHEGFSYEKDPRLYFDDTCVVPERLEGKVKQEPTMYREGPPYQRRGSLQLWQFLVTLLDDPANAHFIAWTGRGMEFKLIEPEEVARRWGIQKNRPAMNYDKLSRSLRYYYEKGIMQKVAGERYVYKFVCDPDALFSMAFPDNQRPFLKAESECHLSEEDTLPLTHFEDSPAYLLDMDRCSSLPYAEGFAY
# In short: as §1
sequence,measurement,setting,value
GAAGTC,binding signal,FLI1,"1.15 fold enrichment (6-mer frequency, TF over GST control)"
same,binding signal,ELK1,"1.2 fold enrichment (6-mer frequency, TF over GST control)"
same,binding signal,GABPA,"1.04 fold enrichment (6-mer frequency, TF over GST control)"
same,binding signal,ERG,"1.33 fold enrichment (6-mer frequency, TF over GST control)"
same,binding signal,ELF1,"1.1 fold enrichment (6-mer frequency, TF over GST control)"
same,binding signal,EHF,"1.13 fold enrichment (6-mer frequency, TF over GST control)"
same,binding signal,SPI1,"1.51 fold enrichment (6-mer frequency, TF over GST control)"
same,binding signal,SPIB,"1.22 fold enrichment (6-mer frequency, TF over GST control)"
same,binding signal,ELK3,"1.19 fold enrichment (6-mer frequency, TF over GST control)"
same,binding signal,ETV5,"1.17 fold enrichment (6-mer frequency, TF over GST control)"

# Source: publication PMC7862700, “An all-to-all approach to the identification of sequence-specific readers for epigenetic DNA modifications on cytosine”
